Values joined by “and” are separate entries in the source; they are usually repeats but may differ in a detail not shown here. Identical values can stand only once. About 83,000 compounds went through this panel and 20% of them were active in at least one assay; those are over-represented in the sample as a whole.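 Treatment: one concentration, 48 hours, 96-well format. Scoring: percent growth, with anything below 10 considered active.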 Active and inactive are the calls of the source.
Experiments:
Experiment in all cases: NCI-60 one-dose screen, 48 h (100 = growth as untreated, 0 = no growth, -100 = all killed)
Conditions in all cases: 10 µM unless noted
[1] = system: RPMI-8226 leukemia
[2] = system: OVCAR-8 ovarian
[3] = system: OVCAR-5 ovarian
[4] = system: OVCAR-4 ovarian
[5] = system: SK-OV-3 ovarian
[6] = system: IGROV1 ovarian
[7] = system: OVCAR-3 ovarian
[8] = system: NCI/ADR-RES ovarian
[9] = system: HS 578T breast

Measured: growth

CCOC(=O)NC(N)=O
inactive: [1] 101% and 99.4% | [2] 102% and 97% | [3] 101% | [4] 116% and 106% | [5] 104% and 114% | [6] 98% and 110% | [7] 113% and 125% | [8] 105% and 107%

NC1=NC(c2ccccc2)N=C(Nc2ccccc2)N1 (stereo not drawn)
active: [7] 9.87% and -1.56%
inactive: [1] 95.5% and 130% | [2] 97.6% and 101% | [3] 101% and 94.7% | [4] 117% and 62.4% | [5] 94.3% and 67.6% | [9] 26.1% and 42.4% | [8] 111% and 109%

C(=N\OCCc1ccccc1)/c1ccccn1
inactive: [1] 117% and 98.3% | [2] 108% and 103% | [4] 114% and 113% | [5] 123% | [6] 111% | [7] 105% and 104% | [9] 117% and 105% | [8] 117% and 104%

Cc1nc(Nc2ccc(Cl)cc2)c2cnn(-c3ccccc3)c2n1
inactive: [1] 108% | [2] 104% | [3] 108% | [4] 103% | [5] 116% | [6] 112% | [7] 106% | [8] 98.2%

CCCCCCCCCCCCCCCCC(=O)O
inactive: [1] 99.4% | [2] 103% | [3] 117% | [4] 106% | [5] 116% | [6] 107% | [9] 100% | [8] 100%

Cn1c(-c2ccccc2)cc(=O)cc1-c1ccccc1
inactive: [1] 78.9% | [2] 80.1% | [3] 79.2% | [4] 85.6% | [5] 92.4% | [7] 122% | [9] 105% | [8] 82.2%

Cc1ccc([N+](=O)[O-])cc1Br
inactive: [1] 108% | [2] 91.1% | [3] 89.9% | [4] 105% | [5] 96.4% | [6] 113% | [8] 108%

COC(=O)c1nc(N)nc(C(=O)OC)c1C(=O)c1cccc2ccccc12
inactive: [1] 109% | [2] 117% | [3] 103% | [4] 108% | [5] 121% | [6] 117% | [7] 132% | [9] 108% | [8] 103%

CC(=O)Oc1ccc(C2(c3ccc(OC(C)=O)cc3)C(=O)Nc3ccccc32)cc1
active: [4] 6.67% and -15.3% | [9] -18.5% and -15.5%
16.6% (inactive) and -4.21% (active): [8]
inactive: [1] 108% and 75.1% | [2] 27.1% and 25.5% | [3] 103% and 89.5% | [5] 115% and 114%

COc1ccc(CCl)c(C)c1OC
inactive: [1] 106% | [2] 99.3% | [3] 100% | [4] 109% | [5] 110% | [7] 105% | [9] 105% | [8] 105%

COc1ccc(-n2[nH]c3c(cnc4ccccc43)c2=O)cc1
inactive: [1] 75.7% and 106% | [2] 101% and 99.7% | [3] 107% and 108% | [4] 111% and 97.6% | [5] 105% and 99.4% | [6] 87.6% and 115% | [7] 100% and 116% | [9] 117% and 97.5% | [8] 78.5% and 101%

Cc1c(Cl)c(C)c(Cc2c(C)c(Cl)c(C)c(Cl)c2O)c(O)c1Cl
active: [5] -6.21% | [7] 5.17% | [8] -3.46%
inactive: [1] 10% | [2] 11.4% | [3] 45.6% | [4] 13.9% | [6] 38.8% | [9] 12.1%

CC(=O)Oc1cc(C)c(OC(C)=O)c(C)c1C
inactive: [1] 92.1% | [2] 99.8% | [3] 125% | [4] 125% | [5] 125% | [7] 119% | [9] 91.1% | [8] 95.2%

C/C=C/C(=O)OCCCCCCCCCCCC
inactive: [1] 99.9% | [2] 90.5% | [3] 99.2% | [4] 113% | [5] 97.5% | [6] 111% | [9] 107% | [8] 106%

O=C1c2cccnc2-c2ncccc21
inactive: [1] 99.8% [100 µM] | [2] 106% [100 µM] | [3] 122% [100 µM] | [4] 109% [100 µM] | [5] 107% [100 µM] | [6] 113% [100 µM] | [7] 110% [100 µM] | [8] 102% [100 µM]

COc1ccc2oc3cc(NCCN(C)C)ccc3c(=O)c2c1
inactive: [1] 103% and 73.2% | [2] 88% and 63.4% | [3] 88.2% and 87.1% | [4] 106% and 91.7% | [5] 92.5% and 55% | [6] 90.3% and 88.4% | [7] 121% and 107% | [8] 90.5% and 69.6%

Nc1ccc2ccc(NS(=O)(=O)N3CCCCC3)cc2c1
inactive: [1] 46% | [2] 34.2% | [3] 56.1% | [4] 39.2% | [5] 31.8% | [6] 76.3% | [9] 20.9%
active: [7] -9.56% | [8] -24.8%

O=c1[nH]c(=O)c2[nH]c(=O)[nH]c2[nH]1
inactive: [1] 101% | [2] 102% | [3] 99.7% | [4] 109% | [5] 115% | [6] 106% | [7] 107% | [9] 102% | [8] 106%

Oc1ccc(O)c(-c2ccccc2)c1
inactive: [1] 42% | [2] 62.9% | [4] 53.8% | [5] 83.3% | [6] 47% | [7] 20.5% | [9] 76.5% | [8] 50.6%

CCN(CC)C(=S)SCCO
inactive: [1] 99.5% | [2] 103% | [3] 110% | [5] 111% | [6] 107% | [7] 106% | [9] 103% | [8] 102%

CCCC(=O)Oc1ccc2ccccc2c1
inactive: [1] 94.4% | [2] 94.6% | [3] 117% | [5] 91.8% | [6] 106% | [7] 113% | [9] 92.7% | [8] 102%

CC(C)(C)OC(=O)c1ccc(NCc2cc(O)ccc2O)cc1
inactive: [2] 17.2% | [3] 106% | [4] 12.3% | [5] 44.6% | [8] 23.1%
active: [1] 1.66% | [6] -14.3% | [7] -83.8%

O=C(Nc1ccccc1)OCC(CN1CCCCC1)OC(=O)Nc1ccccc1 (stereo not drawn)
inactive: [1] 90.6% | [2] 92.8% and 95.1% | [4] 76.4% and 104% | [5] 89.4% and 93.8% | [6] 68.8% and 98.3% | [7] 91.2% and 101% | [9] 91.6% | [8] 85.6% and 96.1%

Cc1nc2c(=O)[nH]c(=S)[nH]c2[nH]c1=O
inactive: [1] 104% and 105% | [2] 103% | [3] 109% and 102% | [4] 113% | [5] 112% and 107% | [6] 107% and 113% | [7] 118% and 111% | [9] 102% | [8] 106% and 103%

CCOc1ccc(/C=C\C(=O)O)cc1
inactive: [1] 113% | [2] 98.7% | [3] 117% | [4] 108% | [5] 139% | [7] 117% | [9] 112% | [8] 110%

O=C(O)/C=C/C=C/c1ccccc1
inactive: [1] 112% and 99.7% | [2] 102% and 109% | [3] 103% and 96.8% | [4] 116% and 108% | [5] 113% and 104% | [6] 105% and 110% | [7] 124% and 98.8% | [9] 109% and 108% | [8] 111% and 102%
